Structures are written as SMILES. Calls of active or inactive are those of the source.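 How the source made its calls: active means average half-effect concentration of 10 µM or less in every one of the four cell panels; inactive means the rest.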

In this test the test system is HL-1. Kind of test: cardiomyocyte survival under oxidative or metabolic stress – cell-based, panel, H9c2 and HL-1, H2O2, 2-deoxyglucose, ATP luminescence, SAR follow-up (AID 651642). The following applies: H9c2/HL-1 cardiomyocyte 2-deoxyglucose damage, mean of runs, with 2-deoxyglucose.
For the compound `CCOC(=O)c1cccc(NC(=O)CNC(=O)c2cc(-c3cc(OC)c(OC)c(OC)c3)nc3ccc(Br)cc23)c1`, the call was active. In the case of `COc1cc(-c2cc(C(=O)Nc3cccc(C(C)=O)c3)c3cc(C)ccc3n2)cc(OC)c1OC`, the result was inactive. In the case of `CCOC(=O)c1cccc(NC(=O)c2cc(-c3cc(OC)c(OC)c(OC)c3)nc3ccc(Cl)cc23)c1` it was “inactive”; in that of `CCOC(=O)c1cccc(NC(=O)c2cc(-c3cc(OC)c(OC)c(OC)c3)nc3ccc(F)cc23)c1`, “inactive”. For `COc1cc(-c2cc(C(=O)Nc3cccc(C(C)=O)c3)c3cccc(Cl)c3n2)cc(OC)c1OC` the value was “inactive”. For `COC(=O)CNC(=O)c1cc(-c2cc(OC)c(OC)c(OC)c2)nc2ccccc12`, the call was inactive. For `COc1ccc2c(c1OC)C(=O)N1c3ccccc3C(=O)N(Cc3ccccn3)C21` (configuration not stated) the value was “inactive”; for `COc1cc(-c2cc(C(=O)Nc3cccc(C(=O)N4CCOCC4)c3)c3ccccc3n2)cc(OC)c1OC`, “inactive”. `COc1ccc2nc(-c3cc(OC)c(OC)c(OC)c3)cc(C(=O)Nc3cccc(C(C)=O)c3)c2c1`: the result was inactive. For `COc1cc(-c2cc(C(=O)Nc3cccc(C(C)=O)c3)c3ccc(Cl)cc3n2)cc(OC)c1OC` the value was “inactive”; for `COc1cc(-c2cc(C(=O)Nc3cccc(C(=O)O)c3)c3ccccc3n2)cc(OC)c1OC`, “inactive”.

As for `COc1ccc2c(c1OC)C(=O)N1c3ccccc3C(=O)N(Cc3cccc(F)c3)C21` (configuration not stated), the compound was classed as active. Consider `COc1cc(-c2cc(C(=O)NCC(=O)Nc3cccc(C(C)=O)c3)c3ccccc3n2)cc(OC)c1OC`, for which the outcome was active.

Regarding `COc1ccc2c(c1OC)C(=O)N1c3ccccc3C(=O)N(Cc3cccc(Cl)c3Cl)C21` (configuration not stated), the compound was classed as active. In the case of `COc1cc(-c2cc(C(=O)NCC(=O)Nc3cccc(C(C)=O)c3)c3cc(Br)ccc3n2)cc(OC)c1OC` it was “active”. As to `COc1ccc2c(c1OC)C(=O)N1c3ccccc3C(=O)N(Cc3ccc(C)cc3C)C21` (configuration not stated), the result was inactive. Regarding `CCOC(=O)c1ccccc1NC(=O)c1cc(-c2cc(OC)c(OC)c(OC)c2)nc2ccccc12`, the outcome was inactive. Consider `CCOC(=O)c1cccc(NC(=O)c2cc(-c3cc(OC)c(OC)c(OC)c3)nc3ccccc23)c1`, for which the compound was classed as inactive. In the case of `COc1cc(-c2cc(C(=O)Nc3cccc(C(C)=O)c3)c3cc(Br)ccc3n2)cc(OC)c1OC` it was “inactive”; in that of `COc1cc(-c2cc(C(=O)Nc3cccc(C(=O)NC4CC4)c3)c3ccccc3n2)cc(OC)c1OC`, “active”.

On to `COc1ccc2c(c1OC)C(=O)N1c3ccccc3C(=O)N(Cc3ccncc3)C21` (configuration not stated), for which the compound was classed as inactive. Regarding `COc1cc(-c2cc(C(=O)NCC(=O)Nc3cccc(C(C)=O)c3)c3cc(F)ccc3n2)cc(OC)c1OC`, the call was active. For `COc1cccc(CNC(=O)CNC(=O)c2cc(-c3cc(OC)c(OC)c(OC)c3)nc3ccccc23)c1` the value was “inactive”; for `CCNC(=O)c1cccc(NC(=O)c2cc(-c3cc(OC)c(OC)c(OC)c3)nc3ccccc23)c1`, “active”; for `COc1ccc2c(c1OC)C(=O)N1c3ccccc3C(=O)N(Cc3ccccc3Cl)C21` (configuration not stated), “active”. For `COc1cc(-c2cc(C(=O)NCC(=O)Nc3cccc(C(C)=O)c3)c3cc(C)ccc3n2)cc(OC)c1OC` the value was “inactive”; for `CCOC(=O)c1cccc(NC(=O)c2cc(-c3cc(OC)c(OC)c(OC)c3)nc3ccc(C)cc23)c1`, “inactive”; for `CCOC(=O)c1cccc(NC(=O)CNC(=O)c2cc(-c3cc(OC)c(OC)c(OC)c3)nc3ccccc23)c1`, “inactive”. For `COc1cc(-c2cc(C(=O)NCC(=O)Nc3ccc(C(C)=O)cc3)c3ccccc3n2)cc(OC)c1OC` the value was “inactive”; for `COc1cc(-c2cc(C(=O)NCC(=O)O)c3ccccc3n2)cc(OC)c1OC`, “inactive”; for `COc1ccc2c(c1OC)C(=O)N1c3ccccc3C(=O)N(Cc3ccccc3F)C21` (configuration not stated), “active”. In the case of `COc1ccc2c(c1OC)C(=O)N1c3ccccc3C(=O)N(Cc3ccc(C)cc3)C21` (configuration not stated), the outcome was inactive.

The values are drawn from PubChem BioAssay AID651642 (Sanford-Burnham Center for Chemical Genomics, 2012).
